By AC50 is commonly meant the concentration at which the activity in the assay is half-maximal.

Assay [1] in a line: ATG_TCF_b_cat_CIS: Attagene CIS-FACTORIAL HepG2 Assay for human T-Cell-Factor with beta-catenin (TCF/b-cat) (AID 2282965). Conditions: HepG2 TCF/beta-catenin cis-reporter transcription, actives raise or lower the signal. An outline of the steps: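 Endogenous transcription factor activity is captured through cis-promoter reporter constructs transiently introduced into human HepG2 liver cells. Induced reporter mRNA is measured after 24 h and fitted bidirectionally relative to DMSO.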

Assay [2] in a line: ATG_TAL_CIS: Attagene CIS-FACTORIAL HepG2 Assay for human TAL Basal Promoter (AID 2282966).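 Note: background control endpoint measuring basal TAL promoter reporter mRNA not a specific factor.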 Conditions: HepG2 Attagene cis-factorial TAL promoter reporter; actives raise or lower the signal. The procedure, abridged:
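Steps: transfect HepG2 with multiple reporter transcription units; dose 24 h; isolate RNA, reverse-transcribe, PCR-amplify, label with 6-FAM, digest with HpaI; resolve by capillary electrophoresis. Bidirectional fitting against DMSO baseline.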

The nature of assay [3]: ATG_VDRE_CIS: Attagene CIS-FACTORIAL HepG2 Assay for human Vitamin D Receptor Element (VDRE) (AID 2282968). The following applies: HepG2 VDRE cis-reporter transcription, actives raise or lower the signal. The procedure, abridged:
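In transiently transfected HepG2 liver cells, gain or loss of reporter mRNA after 24 h exposure is scored relative to DMSO, using fluorescence detection by capillary electrophoresis of RT-PCR products.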

For assay [4], the target named is Nuclear receptor subfamily 1 group I member 3 (Homo sapiens) (UniProt Q14994). The assay is described as follows: ATG_CAR_TRANS: Attagene TRANS-FACTORIAL HepG2 Assay for human Constitutive Androstane Receptor (CAR) (AID 2282969; active = hit-call score of the fitted dose curve at least 0.9, where 1 is the maximum;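 note: activators raise reporter mRNA above DMSO so AC50 marks induction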). Conditions: HepG2 Attagene TRANS-FACTORIAL CAR reporter. The procedure, abridged: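 Readout is reporter mRNA induction, quantified by fluorescent primer extension and capillary electrophoresis after RT-PCR. Cells were HepG2 transiently carrying chimeric NR-Gal4 constructs with GAL4-UAS reporters, treated for 24 h; activity scored upward from DMSO.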

Assay [5] concerns the target Estrogen receptor (Homo sapiens) (UniProt P03372). The assay is described as follows: ATG_ERa_TRANS: Attagene TRANS-FACTORIAL HepG2 Assay for human Estrogen Receptor alpha (ERa) (AID 2282970; active = hit-call score of the fitted dose curve at least 0.9, where 1 is the maximum). The following applies: HepG2 Attagene TRANS ERa GAL4 reporter, mRNA. The procedure, abridged:
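Multiplexed cell-based reporter format in HepG2: chimeric ERa-Gal4 protein drives GAL4-UAS reporter transcription. Fluorescent reporter mRNA quantified by capillary electrophoresis 24 hours after dosing; endpoint fitted as signal gain against DMSO.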

In assay [6] the target is X-box-binding protein 1 (Homo sapiens) (UniProt P17861). The assay is described as follows: ATG_Xbp1_CIS: Attagene CIS-FACTORIAL HepG2 Assay for human X-box Binding Protein 1 (XBP1) (AID 2282972). The following applies: HepG2 XBP1 cis-element reporter, Attagene multiplex; actives raise or lower the signal. The procedure, abridged:
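HepG2 cells transiently transfected with cis-regulated multiple reporter transcription units; endogenous transcription factor activity measured 24 hours after chemical dosing. Reporter mRNA quantified by RT-PCR, 6-FAM primer extension, HpaI digestion and capillary electrophoresis; bidirectional fitting versus DMSO.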

In assay [7] the target is Bile acid receptor (Homo sapiens) (UniProt Q96RI1). The assay is described as follows: ATG_FXR_TRANS: Attagene TRANS-FACTORIAL HepG2 Assay for Farnesoid X Receptor (FXR) (AID 2282979; active = hit-call score of the fitted dose curve at least 0.9, where 1 is the maximum;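 note: hits raise reporter mRNA above DMSO so AC50 marks FXR activation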). The following applies: HepG2 Attagene TRANS FXR-GAL4 reporter transcription. An outline of the steps: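 After 24 h chemical treatment of transfected HepG2 cells, GAL4-UAS reporter transcripts driven by an exogenous FXR-GAL4 fusion were measured by RT-PCR and capillary electrophoresis. Increases over DMSO were fitted.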

In assay [8] the target is Oxysterols receptor LXR-beta (Homo sapiens) (UniProt P55055). The assay is described as follows: ATG_LXRb_TRANS: Attagene TRANS-FACTORIAL HepG2 Assay for human Liver X Receptor beta (LXRb) (AID 2282981; active = hit-call score of the fitted dose curve at least 0.9, where 1 is the maximum). Conditions: HepG2 Attagene TRANS GAL4-LXRb reporter, mRNA. An outline of the steps:
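Cells: HepG2, transiently transfected with GAL4-UAS reporter units plus LXRb-Gal4 fusion. Treatment: 24 h. Detection: reporter mRNA by RT-PCR, 6-FAM labelling, HpaI digestion, capillary electrophoresis.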

For assay [9], the target named is Hepatocyte nuclear factor 4-alpha (Homo sapiens) (UniProt P41235). The assay is described as follows: ATG_HNF4a_TRANS: Attagene TRANS-FACTORIAL HepG2 Assay for human Hepatocyte Nuclear Factor 4 alpha (HNF4a) (AID 2282982; active = hit-call score of the fitted dose curve at least 0.9, where 1 is the maximum). The following applies: HepG2 HNF4a transactivation reporter, mRNA readout. The procedure, abridged:
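Transfected HepG2 reporter cells are dosed for 24 h; reporter RNA is reverse-transcribed, amplified, fluorescently labelled and HpaI-digested before CE sizing. Positive-direction fit against DMSO.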

Assay [10] can be described thus: ATG_M_06_TRANS: Attagene TRANS-FACTORIAL HepG2 Assay for M06 Transcription Factor (Internal Marker) (AID 2282983; active = hit-call score of the fitted dose curve at least 0.9, where 1 is the maximum;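 for AC50: potency for rise in reporter mRNA above DMSO baseline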;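 for outcome: reporter transcript level by RT-PCR then capillary electrophoresis fluorescence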). Conditions: HepG2 Attagene TRANS M06 internal marker reporter. An outline of the steps: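 Internal-marker background readout from a multiplexed TRANS reporter system in HepG2; 24 h dosing; mRNA induction quantified by RT-PCR plus capillary electrophoresis fluorescence; DMSO as negative control and baseline.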

For assay [11], the target named is Transcriptional activator Myb (Homo sapiens) (UniProt P10242). The assay is described as follows: ATG_Myb_CIS: Attagene CIS-FACTORIAL HepG2 Assay for human Myeloblastosis (Myb) Proto-Oncogene Transcription Factor (AID 2282986). Conditions: HepG2 Attagene CIS-FACTORIAL Myb reporter transcription; actives raise or lower the signal. An outline of the steps:
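Fluorescence signals from capillary electrophoresis of RT-PCR-amplified reporter cDNA give the read-out. Cells: HepG2 transfected with multiple cis-regulated reporter units. Exposure lasts 24 hours; DMSO defines baseline for gain or loss of signal.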

The target in assay [12] is Nuclear respiratory factor 1 (Homo sapiens) (UniProt Q16656). The assay is described as follows: ATG_NRF1_CIS: Attagene CIS-FACTORIAL HepG2 Assay for human Nuclear Respiratory Factor 1 (NRF1) Orphan Gene (AID 2282987). Conditions: HepG2 NRF1 cis-element reporter, Attagene multiplex; actives raise or lower the signal. An outline of the steps:
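Transcriptional reporter readout, one component of a 52-endpoint multiplexed HepG2 panel. Exposure 24 h; mRNA detected via RT-PCR and fluorescent capillary electrophoresis; fitting in both directions against DMSO.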

Assay [13] in a line: ATG_TGFb_CIS: Attagene CIS-FACTORIAL HepG2 Assay for human Transforming Growth Factor (TGF) (AID 2282967). Conditions: HepG2 Attagene CIS TGFb reporter, mRNA transcription; actives raise or lower the signal. The procedure, abridged:
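HepG2 cells transiently transfected with cis-promoter-driven multiplexed reporter units; 24 h compound exposure. Reporter mRNA measured by RT-PCR, 6-FAM labeling, HpaI digestion and capillary electrophoresis; bidirectional fit versus DMSO baseline.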

Assay [14] in a line: ATG_M_19_TRANS: Attagene TRANS-FACTORIAL HepG2 Assay for M19 Transcription Factor (Internal Marker) (AID 2282974; active = hit-call score of the fitted dose curve at least 0.9, where 1 is the maximum). The following applies: HepG2 Attagene TRANS-FACTORIAL M19 internal marker reporter. The procedure, abridged: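 Measured here: internal-marker reporter transcript from HepG2 cells transfected with MRTUs, harvested at 24 h. cDNA PCR products were 6-FAM labelled by primer extension, cut with HpaI for 2 h at 37 C, and resolved by CE.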

A short description of assay [15]: ATG_M_32_TRANS: Attagene TRANS-FACTORIAL HepG2 Assay for M32 Transcription Factor (Internal Marker) (AID 2282984; active = hit-call score of the fitted dose curve at least 0.9, where 1 is the maximum;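 note: transcript level of a background control reporter unit measured by RT-PCR and capillary electrophoresis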). Conditions: HepG2 Attagene TRANS M32 internal marker reporter. The procedure, abridged: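 Using transiently transfected HepG2 cells exposed to test chemicals for 24 h, reporter transcripts are converted to labelled cDNA fragments and quantified by capillary electrophoresis. DMSO defines the activity baseline.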

The target in assay [16] is Nuclear receptor subfamily 4 group A member 2 (Homo sapiens) (UniProt P43354). The assay is described as follows: ATG_NURR1_TRANS: Attagene TRANS-FACTORIAL HepG2 Assay for human Nuclear Receptor Related Protein 1 (NURR1) (AID 2282985; active = hit-call score of the fitted dose curve at least 0.9, where 1 is the maximum). Conditions: HepG2 Attagene TRANS reporter, mRNA readout. An outline of the steps:
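Cells: HepG2, transiently transfected. Exposure: 24 h. Detection: fluorescence of labelled RT-PCR products separated by capillary electrophoresis; upward fit versus DMSO.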

Assay [17] can be described thus: ATG_GAL4_TRANS: Attagene TRANS-FACTORIAL HepG2 Assay for GAL4 (Internal Marker) (AID 2282976; active = hit-call score of the fitted dose curve at least 0.9, where 1 is the maximum). The following applies: HepG2 Attagene TRANS GAL4 internal marker reporter. An outline of the steps:
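Liver HepG2 line bearing multiplexed GAL4-UAS reporter constructs; 24 h chemical treatment. Transcripts were quantified as fluorescent fragments on capillary electrophoresis after RT-PCR and HpaI cut, with activity fitted upward from DMSO.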

Assay [18] deals with Glucocorticoid receptor (Homo sapiens) (UniProt P04150). The assay is described as follows: ATG_GR_TRANS: Attagene TRANS-FACTORIAL HepG2 Assay for human Glucocorticoid Receptor (GR) (AID 2282978; active = hit-call score of the fitted dose curve at least 0.9, where 1 is the maximum;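 note: activators score as hits since higher reporter transcript over DMSO is fitted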). Conditions: HepG2 Attagene TRANS GR reporter, mRNA transcription. The procedure, abridged:
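Measurement of GAL4-UAS-driven reporter mRNA in human HepG2 liver cells 24 h post-dosing, using RT-PCR with fluorescent labelling and capillary electrophoresis; the transfected constructs report exogenous NR-GAL4 chimera activity, fitted upward against DMSO.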

Records with an inconclusive call do not appear. Active and inactive are the calls of the source. Rule for the calls, unless noted: active = hit-call score of the fitted dose curve at least 0.9, where 1 is the maximum; inactive = score below 0.9.

Sequence of Glucocorticoid receptor (Homo sapiens) (P04150 whole entry, looked up, the tested form may be a part): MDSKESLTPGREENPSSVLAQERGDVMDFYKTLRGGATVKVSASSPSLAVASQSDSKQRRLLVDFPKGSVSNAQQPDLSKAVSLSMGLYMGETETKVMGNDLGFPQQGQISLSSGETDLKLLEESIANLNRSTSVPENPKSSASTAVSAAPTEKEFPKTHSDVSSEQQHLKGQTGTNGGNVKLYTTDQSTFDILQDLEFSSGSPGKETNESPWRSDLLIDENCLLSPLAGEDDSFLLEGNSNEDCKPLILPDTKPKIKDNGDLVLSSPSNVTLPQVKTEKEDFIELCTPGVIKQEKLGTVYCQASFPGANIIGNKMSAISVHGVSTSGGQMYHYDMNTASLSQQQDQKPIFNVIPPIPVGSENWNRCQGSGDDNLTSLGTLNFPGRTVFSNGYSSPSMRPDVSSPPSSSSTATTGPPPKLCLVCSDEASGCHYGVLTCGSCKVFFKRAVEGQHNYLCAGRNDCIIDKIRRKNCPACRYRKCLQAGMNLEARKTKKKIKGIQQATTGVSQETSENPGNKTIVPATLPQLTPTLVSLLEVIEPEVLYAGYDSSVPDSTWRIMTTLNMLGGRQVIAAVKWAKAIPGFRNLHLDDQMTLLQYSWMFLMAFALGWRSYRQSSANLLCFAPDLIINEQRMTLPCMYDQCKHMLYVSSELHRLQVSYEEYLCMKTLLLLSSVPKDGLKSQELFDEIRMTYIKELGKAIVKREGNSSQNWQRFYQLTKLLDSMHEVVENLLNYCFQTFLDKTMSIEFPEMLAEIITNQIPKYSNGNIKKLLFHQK
Sequence of Nuclear respiratory factor 1 (Homo sapiens) (Q16656 whole entry, looked up): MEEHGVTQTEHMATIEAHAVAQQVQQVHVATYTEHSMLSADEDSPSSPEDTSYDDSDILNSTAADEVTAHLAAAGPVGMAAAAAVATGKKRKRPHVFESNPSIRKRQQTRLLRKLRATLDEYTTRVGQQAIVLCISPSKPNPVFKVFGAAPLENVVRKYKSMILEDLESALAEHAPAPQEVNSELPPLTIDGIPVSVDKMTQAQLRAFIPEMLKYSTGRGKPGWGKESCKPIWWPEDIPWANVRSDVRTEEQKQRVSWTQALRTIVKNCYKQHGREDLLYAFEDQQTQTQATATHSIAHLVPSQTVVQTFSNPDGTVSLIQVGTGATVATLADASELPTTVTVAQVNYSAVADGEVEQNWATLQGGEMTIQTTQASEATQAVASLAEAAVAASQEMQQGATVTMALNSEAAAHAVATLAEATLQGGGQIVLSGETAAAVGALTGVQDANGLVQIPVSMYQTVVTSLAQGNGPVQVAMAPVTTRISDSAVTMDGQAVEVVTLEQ
Sequence of Hepatocyte nuclear factor 4-alpha (Homo sapiens) (P41235 whole entry, looked up): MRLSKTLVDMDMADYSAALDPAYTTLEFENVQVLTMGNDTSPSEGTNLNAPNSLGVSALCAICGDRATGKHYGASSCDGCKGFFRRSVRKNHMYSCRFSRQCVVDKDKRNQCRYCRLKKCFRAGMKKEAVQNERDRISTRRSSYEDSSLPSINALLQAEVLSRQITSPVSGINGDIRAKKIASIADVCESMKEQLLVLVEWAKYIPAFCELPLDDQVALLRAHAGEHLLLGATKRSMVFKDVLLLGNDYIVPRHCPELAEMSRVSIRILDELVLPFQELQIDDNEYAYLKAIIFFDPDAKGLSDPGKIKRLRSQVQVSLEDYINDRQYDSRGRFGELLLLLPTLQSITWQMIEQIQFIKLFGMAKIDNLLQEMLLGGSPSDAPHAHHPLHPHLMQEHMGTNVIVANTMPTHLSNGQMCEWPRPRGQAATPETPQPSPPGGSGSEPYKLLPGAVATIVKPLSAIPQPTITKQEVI
Sequence of Transcriptional activator Myb (Homo sapiens) (P10242 whole entry, looked up): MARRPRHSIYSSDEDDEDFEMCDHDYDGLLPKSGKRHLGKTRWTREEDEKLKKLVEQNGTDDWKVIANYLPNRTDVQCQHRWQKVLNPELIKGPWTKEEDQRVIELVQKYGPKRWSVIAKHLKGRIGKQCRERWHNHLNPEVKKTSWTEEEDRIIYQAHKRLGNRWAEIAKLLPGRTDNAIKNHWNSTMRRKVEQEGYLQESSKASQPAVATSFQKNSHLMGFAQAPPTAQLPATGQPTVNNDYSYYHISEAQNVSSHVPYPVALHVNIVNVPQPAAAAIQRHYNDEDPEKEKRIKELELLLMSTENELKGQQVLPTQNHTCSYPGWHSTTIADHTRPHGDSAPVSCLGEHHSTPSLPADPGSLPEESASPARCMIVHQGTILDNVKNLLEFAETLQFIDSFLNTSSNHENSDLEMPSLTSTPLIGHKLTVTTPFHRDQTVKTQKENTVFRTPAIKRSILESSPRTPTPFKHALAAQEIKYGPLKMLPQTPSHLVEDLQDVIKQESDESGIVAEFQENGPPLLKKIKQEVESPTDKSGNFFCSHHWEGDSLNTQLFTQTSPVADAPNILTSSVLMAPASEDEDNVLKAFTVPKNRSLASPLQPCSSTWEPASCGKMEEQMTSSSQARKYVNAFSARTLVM
Sequence of Nuclear receptor subfamily 1 group I member 3 (Homo sapiens) (Q14994 whole entry, looked up, the tested form may be a part): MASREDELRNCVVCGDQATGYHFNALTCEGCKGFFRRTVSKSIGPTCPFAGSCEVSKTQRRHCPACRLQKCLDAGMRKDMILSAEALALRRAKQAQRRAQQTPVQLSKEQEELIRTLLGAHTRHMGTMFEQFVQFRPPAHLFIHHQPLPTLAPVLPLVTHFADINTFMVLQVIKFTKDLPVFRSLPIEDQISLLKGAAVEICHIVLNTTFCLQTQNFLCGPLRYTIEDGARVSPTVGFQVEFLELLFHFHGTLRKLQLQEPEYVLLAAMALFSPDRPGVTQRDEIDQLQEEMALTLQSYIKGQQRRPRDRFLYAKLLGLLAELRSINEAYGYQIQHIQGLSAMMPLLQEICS
Sequence of Nuclear receptor subfamily 4 group A member 2 (Homo sapiens) (P43354 whole entry, looked up): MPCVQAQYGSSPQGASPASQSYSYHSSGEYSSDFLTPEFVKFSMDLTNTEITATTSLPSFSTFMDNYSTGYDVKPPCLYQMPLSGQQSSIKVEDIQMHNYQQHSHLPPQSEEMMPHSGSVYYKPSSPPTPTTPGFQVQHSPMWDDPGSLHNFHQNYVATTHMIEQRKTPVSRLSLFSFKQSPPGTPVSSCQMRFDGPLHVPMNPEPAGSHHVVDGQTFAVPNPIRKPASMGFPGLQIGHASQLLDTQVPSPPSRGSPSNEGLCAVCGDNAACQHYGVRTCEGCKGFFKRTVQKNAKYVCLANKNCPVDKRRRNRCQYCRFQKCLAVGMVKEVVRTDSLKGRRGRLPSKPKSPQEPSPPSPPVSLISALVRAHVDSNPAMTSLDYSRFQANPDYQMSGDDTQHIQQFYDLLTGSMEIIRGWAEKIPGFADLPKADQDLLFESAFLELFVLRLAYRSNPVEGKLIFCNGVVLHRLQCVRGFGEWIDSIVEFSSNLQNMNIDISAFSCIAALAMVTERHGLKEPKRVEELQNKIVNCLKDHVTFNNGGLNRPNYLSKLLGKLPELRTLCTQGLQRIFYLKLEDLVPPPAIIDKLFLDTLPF
Sequence of X-box-binding protein 1 (Homo sapiens) (P17861 whole entry, looked up): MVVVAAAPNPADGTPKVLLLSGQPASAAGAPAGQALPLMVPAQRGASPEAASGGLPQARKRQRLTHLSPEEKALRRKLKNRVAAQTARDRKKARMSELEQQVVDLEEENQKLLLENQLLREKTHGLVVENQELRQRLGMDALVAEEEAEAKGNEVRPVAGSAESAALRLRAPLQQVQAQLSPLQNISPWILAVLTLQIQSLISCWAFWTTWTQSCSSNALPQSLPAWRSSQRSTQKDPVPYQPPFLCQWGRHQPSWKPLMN
Sequence of Oxysterols receptor LXR-beta (Homo sapiens) (P55055 whole entry, looked up, the tested form may be a part): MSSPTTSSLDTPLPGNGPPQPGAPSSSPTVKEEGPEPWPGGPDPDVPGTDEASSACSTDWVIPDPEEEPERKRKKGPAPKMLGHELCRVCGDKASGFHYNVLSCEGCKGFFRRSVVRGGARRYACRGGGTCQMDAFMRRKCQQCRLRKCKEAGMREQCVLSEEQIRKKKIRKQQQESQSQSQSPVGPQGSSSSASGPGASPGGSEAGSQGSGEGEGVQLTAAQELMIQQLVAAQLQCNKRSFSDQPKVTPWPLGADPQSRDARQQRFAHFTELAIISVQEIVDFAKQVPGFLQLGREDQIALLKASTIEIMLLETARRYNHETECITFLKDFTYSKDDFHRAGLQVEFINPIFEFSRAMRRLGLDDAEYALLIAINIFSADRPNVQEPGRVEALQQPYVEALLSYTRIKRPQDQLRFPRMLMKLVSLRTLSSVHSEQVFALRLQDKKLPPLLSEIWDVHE
Sequence of Estrogen receptor (Homo sapiens) (P03372 whole entry, looked up, the tested form may be a part): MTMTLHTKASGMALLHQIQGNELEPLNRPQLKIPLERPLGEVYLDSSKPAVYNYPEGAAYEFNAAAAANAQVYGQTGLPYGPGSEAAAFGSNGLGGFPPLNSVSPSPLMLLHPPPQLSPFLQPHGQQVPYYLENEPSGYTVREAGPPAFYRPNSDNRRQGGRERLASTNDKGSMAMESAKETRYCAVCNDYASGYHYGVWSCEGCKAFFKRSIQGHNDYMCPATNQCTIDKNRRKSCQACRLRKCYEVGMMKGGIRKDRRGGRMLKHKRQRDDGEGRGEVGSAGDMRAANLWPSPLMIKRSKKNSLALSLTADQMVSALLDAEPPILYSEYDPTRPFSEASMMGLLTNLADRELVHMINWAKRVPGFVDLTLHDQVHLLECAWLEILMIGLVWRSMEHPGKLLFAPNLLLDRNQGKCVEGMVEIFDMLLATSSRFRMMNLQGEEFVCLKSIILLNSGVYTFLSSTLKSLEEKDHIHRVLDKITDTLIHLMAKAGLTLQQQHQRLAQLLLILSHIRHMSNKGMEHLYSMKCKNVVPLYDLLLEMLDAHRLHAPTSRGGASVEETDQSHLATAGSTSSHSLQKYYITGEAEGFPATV

For `CCCCCCCCCCCCCCCS(=O)(=O)Oc1ccccc1`, the result in assay [1], in [2], in [3], in assay [4], in assay [5] and in [6] was inactive. The outcome in assay [7], in assay [8], in [9], in assay [10], in [11] and in assay [12] was inactive.

For `CCCCCCCCC(=O)O`, the result in assay [1], in [2], in assay [13], in assay [5], in assay [6] and in [14] was inactive. Also, the molecule was classed as inactive in [8], in assay [9], in assay [10], in assay [15], in [16] and in assay [11]. Also, the molecule was classed as inactive in assay [12].

Consider `CCc1ccc(CCOc2ccc(CC3SC(=O)NC3=O)cc2)nc1` (stereo not given), for which the call in assay [1], in [2], in [3], in assay [4], in assay [5] and in assay [6] was inactive. Moreover, the outcome in [14], in assay [17], in assay [8], in assay [9], in assay [11] and in assay [12] was inactive.

As to `C#C[C@]1(O)CC[C@H]2[C@@H]3CCC4=CC(=O)CC[C@@H]4[C@H]3CC[C@@]21C`, the result in [1], in assay [2], in assay [13], in [4], in assay [6] and in assay [14] was inactive. Moreover, the outcome in [18], in assay [10], in assay [16], in assay [11] and in assay [12] was inactive.

With `CC(=O)NC1(c2cccc(F)c2)CCN(CC[C@@]2(c3ccc(Cl)c(Cl)c3)CN(c3ccccc3)C(=O)CO2)CC1`, the AC50 in [1] was 8.64 µM (active); in assay [3], 39.8 µM (active); in assay [6] it was 25.7 µM (active); in assay [10], 52 µM (active); in assay [12], 57.5 µM (active). Further, the call in assay [2], in assay [14], in [17], in assay [7], in assay [8] and in assay [9] was inactive. For the same molecule, in assay [11], the call was inactive.
